Experimental data from PubChem BioAssay (Tox21).
Inconclusive results are not listed. Entries that show only a call come without a potency. Unmarked numbers belong to inactive results. Activity calls are given as the source filed them. Calls follow the shape of the dose curve; as a rule, active = well fitted cell-killing curve with a large enough effect in the repeat runs; inconclusive = weak or mixed curves, or effect the other way; inactive = no such curve, though single readings can be large or run the other way.

assay: qHTS assay for small molecule activators of the heat shock response signaling pathway - cell viability counter screen (AID 743209); details: HSE-bla HeLa viability, CellTiter-Glo luminescence, 5 h; series mostly up to 62.6 µM; also: nearly all actives have a fitted effect of over 50% in size
Description: U.S. Tox21 Program National Center for Advancing Translational Sciences [NCATS] NIH Chemical Genomics Center [NCGC] U.S. Environmental Protection Agency [EPA] National Institutes of Environmental Health Sciences [NIEHS] National Toxicology Program [NTP] U.S. Food and Drug Administration [FDA] Tox21 Assay Overview: Various chemicals, environmental and physiological stress conditions may lead to the activation of heat shock response/ unfolded protein response (HSR/UPR). There are three heat shock transcription factors (HSFs) (HSF-1, -2, and -4) mediating transcriptional regulation of the human HSR. To identify the compounds that activate HSR signaling, HSE-bla HeLa cell line (Invitrogen, Carlsbad, CA, USA) containing a beta-lactamase reporter gene under the control of the heat shock response elements was used to screen Tox21 10K compound library. The cytotoxicity of the Tox21 compound library against the HSE-bla HeLa cell line was tested in parallel by measuring the cell viability using CellTiter-Glo assay (Promega, Madison, WI) in the same wells.
Tox21 Assay Protocol Summary: The CellSensor HSE-bla HeLa cells (Invitrogen, Carlsbad, CA, USA) were dispensed at 1500 cells/6uL/well into 1536-well black wall/clear bottom plates using a Multidrop combi (Thermo Fisher Scientific, Waltham, MA) dispenser. After the assay plates were incubated at 37 C and 5% CO2 overnight, 23 nL of compounds dissolved in DMSO, positive controls or DMSO only was transferred to the assay plate by a Pintool station (Kalypsys, San Diego, CA). The plates were incubated at 37 C for 5 h. After 1 uL of LiveBLAzerTM B/G FRET substrate was added using a Flying Reagent Dispenser (FRD, Beckman Coulter, Indianapolis, IN, USA), the plates were incubated at room temperature for 2.5 h, and fluorescence intensity was measured by an Envision plate reader (PerkinElmer, Shelton, CT). For cell viability readout that measures cytotoxicity, 3 ul/well of CellTiter-Glo reagent was added into the assay plates using a FRD. After 30 min incubation at room temperature, the luminescence intensity in the plates was measured using a ViewLux (PerkinElmer) plate reader.

Compound	Potency	activity change, negative = cytotoxicity
C=C(C)C(=O)OCCOCC	inactive	–
Nc1ccc([N+](=O)[O-])c(C(F)(F)F)c1	inactive	–
O=C1CCC(=O)O1	inactive	–
CN1CCN(C(c2ccccc2)c2ccccc2)CC1	inactive	–
CC(C)(CO)[N+](=O)[O-]	inactive	–
O=C(O)c1ccco1	inactive	–
CC1OC(=O)C(C)OC1=O (stereo not given)	inactive	–
CCC(CC)Nc1ccc(C)c(C)c1	inactive	–
CCCCC(=O)OCC(=O)[C@H]1[C@H](C)C[C@H]2[C@@H]3C[C@H](F)C4=CC(=O)C=C[C@]4(C)[C@@]3(F)[C@@H](O)C[C@@]21C	inactive	–
CCCCC	inactive	–
Nc1cccc(S(=O)(=O)c2cccc(N)c2)c1	inactive	–
CN(C)c1ccc(CCO)cc1	inactive	–
NC(N)=NCCC[C@H](N)C(=O)O	–	4.58% [at 5.95 µM]
CCN(CC)CCOC(=O)C(c1ccccc1)C1CCCCC1 (stereo not given)	inactive	–
Cc1cccc(Nc2ccccc2)c1	inactive	–
CCCCC(CC)CN1C(=O)C2C3C=CC(C3)C2C1=O (stereo not given)	inactive	–
Cc1oc2c(NC(=O)c3c(Cl)cccc3Cl)cccc2c1C(C)(C)O	inactive	–
CCCCCCCCCCO[C@@H]1O[C@H](CO)[C@@H](O)[C@H](O)[C@H]1O	inactive	–
O=C1OC(CN2CCOCC2)CN1/N=C/c1ccc([N+](=O)[O-])o1 (stereo not given)	inactive	–
OCc1cc(C(O)CNCCCCCCOCCCCc2ccccc2)ccc1O (stereo not given)	inactive	–

Compound	Potency	activity change, negative = cytotoxicity
CCC(C)(C)CC	inactive	–
CCCCc1nc2cccnc2n1Cc1ccc(-c2ccccc2-c2nnn[nH]2)cc1	inactive	–
CCCCCCCCO[C@@H]1O[C@H](CO)[C@@H](O)[C@H](O)[C@H]1O	inactive	–
CC/C=C\CCOC(=O)CC	inactive	–
CC(CC=O)c1ccccc1 (stereo not given)	inactive	–
CCCCC(CC)COC(=O)COc1ccc(Cl)cc1Cl (stereo not given)	inactive	–
CN(C)CCCN1c2ccccc2Sc2ccccc21	inactive	–
CCCC(=O)Nc1ccc(O)c(C(C)=O)c1	inactive	–
COc1ccc(S(=O)(=O)N2C(=O)[C@@](c3ccccc3OC)(N3C[C@H](O)C[C@H]3C(=O)N(C)C)c3cc(Cl)ccc32)c(OC)c1	inactive	–
O=C1c2ccccc2S(=O)(=O)N1CCCCN1CCN(c2ncccn2)CC1	inactive	–
CCCCCCCCCCCc1ccccc1	inactive	–
Cc1cccc(C)c1NC(=O)CN(CC(=O)O)CC(=O)O	inactive	–
CCC(Cl)CCC(Cl)C(Cl)CC(Cl)C(Cl)C(Cl)CCl (stereo not given)	inactive	–
Cc1ccc(N=Nc2c(O)c(C(=O)O)cc3ccccc23)c(S(=O)(=O)O)c1	inactive	–
C[Si](C)(CCCN)O[Si](C)(C)CCCN	inactive	–
CCO[Si](CCCCl)(OCC)OCC	inactive	–
O=C(O)c1ccccc1Cl	inactive	–
CC1CCC(=O)C1=O (stereo not given)	inactive	–
CCCCCCCN	inactive	–
O=C(O)c1ccc(-n2nc(-c3ccccc3O)nc2-c2ccccc2O)cc1	inactive	–
